Bfl-1 A1 inh – inhibitors of the anti-apoptotic protein A1, read as caspase activation. AID 2462. hit rate 0.066% among 330,000. MEF A1-2A-BIM cells, Caspase-Glo 3/7 luminescence, 3 h; percent of clofoctol response, vehicle zero. caspase activation, % (no concentration beside the values);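 active means over half of replicate activation scores above 10%, or exactly half above 10 with the replicate mean above 10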
Efflux pump mplx – inhibitors of Candida antifungal efflux pumps expressed in yeast; hit rate 0.44% among 330,000; S. cerevisiae Candida pump triplex, Nile Red efflux; inhibition, % at 10 µM;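 active means plate passing quality check with inhibition over a set limit, or well fluorescence over plate mean plus 4 SD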;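 further: Nile Red retained in pooled yeast measured as flow cytometry median fluorescence; 0% = buffer negative control and 100% = Enniatin B positive control; higher means more Nile Red kept so more efflux inhibition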
AHR activator – activators of human aryl hydrocarbon receptor; activation, % at 5 µM; AHR-responsive luciferase reporter cells, luminescence; hit rate 2.5% among 320,000; AID 2796; in the data active means activation above about 47%;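 further: 0% = vehicle wells and 100% = reference agonist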
Mot1-301 SUMO – SUMOylation pathway inhibition by Mot1-301 growth rescue; S. cerevisiae Mot1-301 growth rescue, ATP luminescence, 38.5C; percent above DMSO median, 100 means doubled; growth rescue, % at 18.8 µM; hit rate 1% among 320,000; AID 2716;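 active means every valid replicate shows activation above 250% relative to neutral control wells; inactive means the rest, any valid replicate at or below 250%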;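 further: OY570 slx delta 5 strain wells were the positive control but not used for scaling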
VLA-4 inh – inhibition in a human VLA-4 binding assay. VLA-4 expressing cells, ligand binding flow cytometry. inhibition, % (about 7 µM as worked out from the volumes in the protocol). hit rate 0.2% among 330,000. AID 2557; in the data active means inhibition above about 50%
ALR H2O2 inh – human ALR oxidase inhibition via reduced H2O2 | P55789 | purified ALR, DTT oxidation, H2O2 HRP-luminol luminescence | inhibition, % (test concentration not listed) | hit rate 3.8% among 290,000 | AID 485317;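 active means mean replicate inhibition above about 79%, with every replicate also reaching it, limit read from the data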
Yeast Mot1 SUMO – yeast SUMO pathway inhibition in dose response; shares compounds with Mot1-301 SUMO; S. cerevisiae Mot1-301 galactose growth, ATP luminescence, 24 h; -100 = growth of slx-deleted rescue strain; growth activity, percent, % at 42 µM; 2,300 tested, under 10 active; AID 493004;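 active means Signal drops as the depositor expects, and the fitted half-maximal dose is no more than ten times the top valid tested dose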;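 further: more negative values mean stronger growth rescue toward the control strain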
* hit, by the source's call; ? = inconclusive; . = no result shown; + = active, no number; [ ] = another dose, or the depositor's remark. This is a sample that favours compounds with a hit; in the whole collection about 7.2% have one here.

SMILES	Bfl-1 A1 inh	Efflux pump mplx	AHR activator	Mot1-301 SUMO	VLA-4 inh	ALR H2O2 inh	Yeast Mot1 SUMO
NC(=O)C1CCCN(C(=S)Nc2cccc3ccccc23)C1 (stereo not given)	0	0	13	909*	11	-22	0
O=C1CC(=O)C(n2cncn2)C(c2ccc(Cl)cc2Cl)C1 (stereo not given)	.	0	-2	+	-8	-7	0
C/C(=N\NC(=O)COc1ccc([N+](=O)[O-])cc1)C(C)(C)C	2	0	5	-4	-4	-3	.
CCCNC(=S)NNC(=O)c1cc(-c2cccnc2)nc2ccccc12	-1	0	25	-4	-7	8	.
Clc1ccc(-c2cn3cccnc3n2)cc1	-2	0	-10	10	3	-15	.
COc1ccc(CN2C(=O)C(=O)N(CC(N)=O)C2=O)cc1	-1	0	-1	719*	-1	9	0
Cc1cc(C)nc(-n2nc(C)cc2NC(=O)CNCc2ccccc2)n1	0	0	5	+	-4	-1	1
Cc1ccc2cccc(OCc3nnc(SCC(=O)O)n3C)c2n1	0	0	0	+	6	-4	0
Cc1cc(NC(=O)CCC(=O)N(Cc2ccco2)C(C(=O)NC2CCCC2)c2ccccc2F)no1 (stereo not given)	0	0	-1	0	-18	.	.
Cn1c(Cn2nnc3ccccc32)nnc1SCC(=O)c1ccc(F)cc1	1	0	0	785*	8	11	0
Cc1cc(NC(=O)/C=C/c2ccco2)ccc1NC(=O)c1ccccc1	-1	0	-2	432*	-4	5	0
COc1ccccc1CCNC(=O)/C(=C/c1cccnc1)NC(=O)c1ccccc1	0	0	18	391*	6	-3	0
Cc1cccc(NC(=O)CCc2ccccc2)c1	0	0	10	520*	7	-2	0
CCc1n[nH]c(=S)n1N=C1CCC(C)CC1 (stereo not given)	0	0	-1	-8	3	-3	.
N#CCN(N=Nc1ccccc1)c1ccccc1	-2	0	6	617*	8	-14	1
O=C(Nc1ccc(F)cc1)NC1CCCCC1	-1	0	1	5	4	.	.
CCn1c(-c2ccc(F)cc2)n[nH]c1=S	0	0	-1	-6	10	-1	.
O=C(CCC(=O)Nc1ccc(F)cc1)N/N=C/c1cccs1	0	0	4	545*	-18	0	1
Cc1nc(CC(C)C)cc(C(=O)N2CCCC(Nc3ccc(C)c(C)c3)C2)n1 (stereo not given)	-1	0	5	222	-10	?	.
COCCNC(=S)Nc1ccc2nc(N3CCCC3)cc(C)c2c1	0	0	5	-8	-4	72	.
Fc1ccc(CNc2ccccn2)cc1	-1	0	.	-4	-5	-1	.
COC(CNC(=O)c1cn(C)c2ccc(S(=O)(=O)N3CCOCC3)cc2c1=O)OC	2	0	1	606*	13	2	0
O=C(N/N=C/c1cc(Br)cs1)c1ccccc1[N+](=O)[O-]	-1	0	6	20	6	-1	.
Cc1cc(C(F)(F)F)nc(SCC(=O)Nc2cc(C)on2)n1	1	0	-2	+	-4	-5	0
Cc1ccc(C)c(CNS(=O)(=O)c2c(C)[nH]c(C)c2C(=O)N2CCCCC2)c1	1	0	7	8	1	0	.
Cc1ccc(-c2ccc(=O)n(CC(=O)N3CCN(c4cccc(C)c4)C(C)C3)n2)cc1 (stereo not given)	0	0	4	33	-9	23	.
COC(=O)CSc1ccc(S(=O)(=O)N2CCCCCC2)cc1[N+](=O)[O-]	0	0	1	520*	0	-9	1
CC(/C=N\NC(=O)c1ccc(C)nc1)=C\c1ccccc1	1	0	12	5	9	-8	.
CC(C)(C)NC(=O)C1Cc2ccccc2CN1S(=O)(=O)c1ccc(F)cc1 (stereo not given)	0	0	-1	584*	-5	0	0

Source: PubChem BioAssay (several laboratories)
